This is an account of results in PubChem BioAssay (NCATS).

Results filed as inconclusive are left out. Where a call stands in place of a potency, no number is given. Calls of active or inactive are those of the source. The call rests on the fitted dose curve; in most records, active means well fitted cell-killing curve with a large enough effect; inconclusive means small, poorly fitted or top-dose-only effect; inactive means flat fitted curve, though single readings scatter. Peptide text beside a SMILES is read from it.
Potency means the concentration at half of the fitted maximal effect.

The experiment in a line: Cell Viability - LYMP1-003 - Assay at 40 hr (AID 964). Further: nearly all actives have a fitted effect of over 60% in size. As to conditions: LYMP1-003 lymphoblastoid viability; series mostly up to 92.2 µM. The text has this: NIH Chemical Genomics Center [NCGC]
NIH Molecular Libraries Screening Centers Network [MLSCN]
National Institutes of Environmental Health Sciences [NIEHS]
National Toxicology Program [NTP]
We have developed a 1536-well cell-based assay for quantitative high throughput screening (qHTS) against a number of cell lines to determine in vitro cytotoxicity of small molecules. This particular assay uses a human lymphoblastoid cell line (LYMP1-003) purchased from Coriell Institute for Medical Research.
NCGC Assay Protocol Summary:
The CellTiter-Glo luminescent cell viability assay (Promega) is a homogeneous method to measure the number of viable cells in culture. The end point readout of this assay is based on quantitation of intracellular ATP, an indicator of metabolic activity, using the luciferase reaction. Luciferase catalyzes the oxidation of beetle Luciferin to oxyluciferin and light in the presence of ATP. The luminescent signal is proportional to amount of ATP present.
Using the CellTiter-Glo luminescent cell viability assay, the amount of cellular ATP was measured in the lymphoblastoid cell line with complete culture medium following compound treatment for 40 hours. The assay was performed in opaque white Kalypsys 1536-well plates. In the screen, tetraoctylammonium bromide was used as positive control. Library compounds were measured for their ability to cause acute toxicity in the cell line, as reflected by a decrease in intracellular ATP levels, in a concentration-dependent manner. […] AC50 values were determined from concentration-response data modeled with the standard Hill equation.
qHTS protocol for CellTiter Glo lymphoblastoid cellular assay
[Step] [Parameter] [Value] [Description]
1. Reagent; 5 uL; 2500 lymphoblastoid cells/well
2. Time; 5 hr; 37 C incubation
4. Controls; 23 nL; Tetraoctylammonium bromide 6.4pM to 92 uM
5. Time; 40 hr; 37 C incubation
6. Reagent; 5 uL; CellTiter Glo reagent
7. Time; 30 min; Room Temperature
8. Detection; Luminescence; Viewlux plate reader
Keywords: cell viability, cytotoxicity, lymphoblastoid cell line, luminescence, NTPHTS, NTPHTS_NCGC, NIEHS, DSSTox, MLSMR, MLSCN, NIH Roadmap, qHTS, NCGC
Turning to `Cc1ccc(C)c(OCCCC(C)(C)C(=O)O)c1`, the Potency result was “inactive”.
Under `NS(=O)(=O)c1cc(C(=O)O)c(NCc2ccco2)cc1Cl` stands “inactive”.
Under `COc1c2occc2cc2ccc(=O)oc12` stands “inactive”.
Under `Nc1ccc(S(N)(=O)=O)cc1` stands “inactive”; under `CCCCC(CC)COC(=O)C(C#N)=C(c1ccccc1)c1ccccc1` (stereo not drawn), “inactive”; under `COC(=O)[C@H](Cc1ccccc1)NC(=O)[C@@H](N)CC(=O)O` (H-Asp-Phe-OMe), “inactive”.
On to `Cc1cc(O)c2c(c1)C(=O)c1cc(O)cc(O)c1C2=O`, for which the Potency entry was “inactive”.
In the case of `CS(=O)(=O)OCCCCOS(C)(=O)=O` it was “inactive”.
`CC(=O)Nc1ccc(O)cc1`: the Potency result is “inactive”.
Under `c1ccc2[nH]c(-c3cscn3)nc2c1` stands “inactive”.
With `CN(C)c1ccc2nc3ccc(=[N+](C)C)cc-3sc2c1`, the Potency is 3.98 µM (active).
In the case of `CCCc1cc(=O)[nH]c(=S)[nH]1` it was “inactive”.
In the case of `CCc1nc(N)nc(N)c1-c1ccc(Cl)cc1` it was 7.94 µM (active).
